The campaign covered roughly 360,000 compounds. About 11,000 (3.1%) were called active. Roughly 4% stayed inconclusive and do not appear here. Shown is part of a subset that was picked to be rich in actives. Values without a mark were called inactive. Calls follow the shape of the dose curve; as a rule, active = well fitted inhibition curve with a large enough effect; inconclusive = small, poorly fitted or top-dose-only effect; inactive = no such curve, though single readings can be large or run the other way.
% is scaled to controls: 0 for no effect and ±100 for the full control effect; potency is read from the fitted curve at half-maximal effect.

In the assay the target is Schistosoma mansoni thioredoxin glutathione reductase (TGR) (UniProt Q962Y6). Briefly: qHTS Assay for the Inhibitors of Schistosoma Mansoni Peroxiredoxins. Also: nearly all actives have a fitted effect of over 60% in size. The note with it: purified TGR, DTNB reduction, TNB absorbance 405 nm; series mostly up to 114 µM; activity change, negative = inhibition: at the top concentration. From the text: Schistosomiasis is a major neglected tropical disease that currently affects over 200 million. It is caused by different species of flatworms, such as Schistosoma mansoni. Over the last century, drugs to treat the disease have evolved from potassium antimonyl tartrate, artemisinin, oxamniquine, to praziquantel, with praziquantel remaining the universally-used single drug of choice over the past three decades. However, transmission rates have changed little with praziquantel, and there is evidence for the development of drug resistant parasites. Because there is currently no suitable alternative therapy available, there is an urgent need to identify new targets and drugs for schistosomiasis treatment. Thioredoxin glutathione reductase (TGR), one uniquely positioned S. mansoni enzyme, has been identified as a major component of the worms' distinct and compressed antioxidant "firewall". TGR is a multifunctional enzyme that catalyzes the interconversion between reduced and oxidized forms of both glutathione (GSH) and thioredoxins, thus making it an attractive new antiparasitic target. Recently, a quantitative high-throughput screen of the NIH Molecular Libraries Small Molecule Repository (MLSMR, ~71K at the time of the screen in 2007) was performed using an assay that targeted both TGR and peroxiredoxin2 (Prx2, an H2O2-reducing enzymatic component of the S. mansoni redox "firewall") by following the decrease of NADPH fluorescence. […] Additional mechanistic link between exogenous NO donation and parasitic injury for the oxadiazole-2-oxide class of compounds was also expanded and better defined. Although the screen addressed both TGR and Prx2, the assay required post-screen target deconvolution for further characterization of the actives. In addition, the fluorescence assay was also subject to fluorescence interference from compound library members. We have developed a 1536-well-based kinetic HTS assay to address TGR alone. The assay followed the reduction of 5, 5'-dithiobis (2-nitrobenzoic acid) (DTNB) (Ellman's reagent) by NADPH and measured the increase in absorbance at 412 nm of the reaction product, TNB. […] This assay format can be used to screen the current MLSMR collection (with >300K compounds available) to find novel TGR inhibitors. Furoxan is a good choice to serve as a positive control in the primary HTS assay.
Three microliters of reagents (100 uM NADPH and 20 nM TGR or 100 uM NADPH as no-enzyme control) were dispensed into 1,536-well black clear-bottomed plates. Compounds (23 nL) were transferred via Kalypsys pin tool equipped with 1536-pin array (10 nL slotted pins, V&P Scientific, San Diego, CA). The plates were then be incubated for 15 min at room temperature, and 1 uL aliquot of 500 uM NADPH were added, immediately followed by a 1 uL aliquot of 15 mM DTNB to start the reaction. The plate was transferred to a ViewLux high-throughput CCD imager (Perkin-Elmer, Wellesley, MA) where kinetic measurements of the TNB absorbance were acquired using a 405 excitation filter. Throughout the screen, reagent bottles and all liquid lines were made light-tight to minimize reagent degradation. All screening operations were performed on a fully integrated robotic system (Kalypsys, San Diego, CA) containing one RX-130 and two RX-90 anthropomorphic robotic arms (Staubli, Duncan, SC). Library plates were screened starting from the lowest and proceeding to the highest concentration, and a "double-dipping" step of the highest concentration was required to access higher concentrations of compounds. Vehicle-only plates, with DMSO being pin-transferred to the entire column 5-48 compound area, were inserted uniformly at the beginning and the end of each library in order to monitor for and record any shifts in the background, which can be affected by reagent dispensers or loss in enzyme activity overtime. […]
Background: Quantitative high-throughput screening tests each substance at several concentrations.
With `CCN(CC)C(=O)CSc1nc2cc3c(cc2c(=O)n1CCCC(=O)NCc1ccc2c(c1)OCO2)OCO3`, the “activity change, negative = inhibition” value is 2.19%.
Same read-out and setting: for `CCc1cc(=O)oc2c(C)c(OCC(=O)NCCN3CCOCC3)ccc12` the value was -0.434%.
For the compound `Cc1cccc(C(=O)N2c3nc(-c4ccco4)nn3C3(CCCCC3)[C@@H]3CCCC[C@@H]32)c1`, the Potency was 35.5 µM (active).
Turning to `Cc1cc(C)cc(C(=O)NCCN2CCOCC2)c1`, the “activity change, negative = inhibition” value was -4.78%.
On the same count and under the same terms, under `CCS(=O)(=O)N1CCC(n2c(C)nc3cccnc32)CC1` stands -1.46%; under `COC(=O)c1ccc(NC(=O)c2cc(S(=O)(=O)N3CCC(C)CC3)cn2C)cc1`, 5.56%; under `O=C(CCS(=O)(=O)c1ccccc1)NC1CCCC1`, 5.1%.
Regarding `O=C(Nc1nc2c(s1)CCCC2)c1ccccc1F`, the “activity change, negative = inhibition” value was 0.735%.
As to `COc1ccc(C(=O)NC(=S)NC2CCCCC2)cc1`, the Potency is 1.41 µM (active).
In the case of `COc1ccccc1NC(=O)c1cc(C2CC2)nc2c1c(C)nn2-c1ccc(C)cc1`, the “activity change, negative = inhibition” value is 18.1%.
On the same count and under the same terms, for `CCCn1nc(C(=O)N2CCCc3ccccc32)c2ccccc2c1=O` the value was 4.87%.
As for `CCc1nc2cccnc2n1-c1ccc(C(=O)O)cc1`, the Potency was 44.7 µM (active).
On to `O=C(c1c(Cl)nc2sccn12)N1CCCc2ccccc21`, for which the “activity change, negative = inhibition” value is -18.7%.
Regarding `CC(C)c1ccc(NC(=O)CN(C)S(=O)(=O)c2ccc3c(c2)c(=O)n(C)c(=O)n3C)cc1`, the “activity change, negative = inhibition” value is 9.79%.
As to `Cc1ccc(Cl)cc1N1CCN(C(=O)CN2C(=O)COc3ccc(S(=O)(=O)N4CCOCC4)cc32)CC1`, the “activity change, negative = inhibition” value was 0.921%.
Consider `CCCNc1ncnc2c1c(-c1ccccc1)cn2-c1ccc(OCC)cc1`, for which the “activity change, negative = inhibition” value was 17.8%.
The same measure, in the same setting: for `CCc1ccc(NC(=O)CN2C(=O)C(c3ccccc3)=NC23CCCCCC3)cc1` the value was -1.58%.
Consider `O=C(O)CC1=C(Nc2ccccc2)C(=O)N(c2ccccc2)C1c1ccc(Cl)cc1` (centres undefined), for which the Potency is 39.8 µM (active).
For the compound `CCCCOC(=O)c1ccc(N2C(=O)CC(N3CCN(C/C=C/c4ccccc4)CC3)C2=O)cc1` (centres undefined), the “activity change, negative = inhibition” value was -10.1%.
On the same count and under the same terms, under `CCOc1ccc(N2C(=O)CC(N(CCc3ccc(OC)c(OC)c3)C(=S)Nc3ccccc3)C2=O)cc1` (centres undefined) stands -3.6%; under `CCOc1cc2[nH]c(=O)n(Cc3ccc(C(=O)NCCN(CC)CC)cc3)c(=O)c2cc1OCC`, 13.9%.
The same measure, in the same setting: under `COc1ccc(-c2nnc(NC(=O)CS(=O)(=O)c3ccc(Cl)cc3)o2)c(OC)c1` stands 6.68%; under `Cc1cc(C)cc(NC(=O)CSc2oc(-c3ccccc3)nc2S(=O)(=O)c2ccc(Cl)cc2)c1`, -27.8%.
For `COc1ccc(C2/C(=C(/O)c3ccc(OC(C)C)cc3)C(=O)C(=O)N2CCCN2CCOCC2)cc1` (centres undefined), the Potency was 20 µM (active).
Take `CCOc1ccc(N(CC)S(=O)(=O)N2CCCC(C(=O)NCc3ccc(SC)cc3)C2)cc1` (centres undefined): the “activity change, negative = inhibition” value was -1.82%.
On the same count and under the same terms, for `COc1ccc(-c2c3c(=O)n(C)c(=O)n(C)c3c3c(C)nc4ccccc4n23)cc1` the value was -5.95%; for `CCOc1cc(C2c3c(-c4ccc(Br)cc4)n[nH]c3C(=O)N2c2ccc(Cl)cc2)ccc1O` (centres undefined), -14.7%.
For `Cc1ccc(NN=Nc2nc3c([nH]2)c(=O)n(C)c(=O)n3C)cc1`, the Potency is 56.2 µM (active).
`CCOC(=O)c1ccc(N2C(=O)c3[nH]nc(-c4ccccc4)c3C2c2ccc(C(C)C)cc2)cc1` (centres undefined): the “activity change, negative = inhibition” value was 2.94%.
On the same count and under the same terms, under `CCCn1c2ccccc2c2cnn(CC(=O)N(C)c3ccccc3CC)c(=O)c21` stands -0.711%; under `CSc1ccc(C2c3c(oc4ccccc4c3=O)C(=O)N2CCCN2CCOCC2)cc1` (centres undefined), -4.17%; under `COc1ccc(OC)c(NC(=O)C2CCN(S(=O)(=O)c3ccc(C)cc3)CC2)c1`, -6.25%.
Still for that read-out and setting: for `NC(=O)C1CCN(C(=O)c2cccc(NC(=O)c3nsc4ccccc34)c2)CC1` the value was -3.45%.
Same read-out and setting: for `COc1ccc(NC(=O)c2ccc3oc(=O)c(S(=O)(=O)c4ccc(F)cc4)cc3c2)c(OC)c1` the value was 10.2%.
As to `O=C(CSc1ccc(-c2ccco2)nn1)NCc1ccc2c(c1)OCO2`, the Potency is 12.6 µM (active).
`CS/C(=C\[N+](=O)[O-])Nc1ccc(C)cc1`: the Potency was 0.316 µM (active).
With `O=C(c1ccc(Br)cc1)N(Cc1cccs1)c1ccc(F)cc1`, the “activity change, negative = inhibition” value is -2.63%.
As to `Cn1cnnc1Sc1ccc(S(C)(=O)=O)cc1[N+](=O)[O-]`, the Potency is 35.5 µM (active).
In the case of `CC1=C(C)CC(C(=O)NC(C)CCc2ccccc2)C(C(=O)O)C1` (centres undefined), the “activity change, negative = inhibition” value was 4.49%.
The same measure, in the same setting: for `Cc1ccc(CN2CCC(CNC(=O)c3cnn(-c4ccc(C)cc4)c3C3CCN(C(=O)OC(C)(C)C)CC3)CC2)cc1` the value was -11.7%.
Still for that read-out and setting: for `O=C(CSc1nnc(-c2ccccc2F)o1)Nc1cccc(C(F)(F)F)c1` the value was 1.64%; for `Cc1cc(Cl)ccc1OCC(=O)N(Cc1ccc(N(C)C)cc1)C1CCS(=O)(=O)C1` (centres undefined), -3.15%.
Take `CNc1nnc(-c2ccco2)s1`: the “activity change, negative = inhibition” value was 0.0938%.
Same read-out and setting: under `O=C(CNC(=O)Cc1ccccc1)N=Nc1c(O)[nH]c2ccc(Br)cc12` stands -22.3%; under `COc1ccc(CCNc2nc(-c3ccc(F)cc3)cc(C(F)(F)F)n2)cc1OC`, 7.8%.
The same measure, in the same setting: under `COc1ccc(-c2nc3ccccc3c(=O)n2CCc2ccc(O)cc2)cc1` stands -3.44%.
In the case of `COc1ccc(-n2c(SC)nc3sc4c(c3c2=O)CCN(C(C)=O)C4)cc1`, the “activity change, negative = inhibition” value is 7.25%.
On the same count and under the same terms, under `CCOC(=O)c1ccc(-c2ccc(C(=O)Nc3cccnc3)o2)cc1` stands 0%; under `Cc1cc(N2CCOCC2)nc2ccc(NC(=S)N3CCN(Cc4ccccc4)CC3)cc12`, 0.208%.

For the origin of these results see PubChem BioAssay AID485364 (National Center for Advancing Translational Sciences (NCATS), 2010).
